# Compound activity: PubChem BioAssay, several laboratories
# Only some compounds are listed: those with a hit (about 27% of all), similar ones and a draw of the others.
# Cav3 T inh – Cav3.2 calcium influx blockers – cell-based, Fluo-4 calcium fluorescence, FDSS, MLSMR library, primary screen | Voltage-dependent T-type calcium channel subunit alpha-1H (Homo sapiens), O95180 | Cav3.2-expressing cells; active compounds read low | B-score at 10 µM | hit rate 4% among 100,000;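 active = single-dose well whose peak fluorescence ratio is a statistical outlier from its plate by either plate-standardised score or position-corrected B-score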
# Target sequence (O95180 whole entry, looked up): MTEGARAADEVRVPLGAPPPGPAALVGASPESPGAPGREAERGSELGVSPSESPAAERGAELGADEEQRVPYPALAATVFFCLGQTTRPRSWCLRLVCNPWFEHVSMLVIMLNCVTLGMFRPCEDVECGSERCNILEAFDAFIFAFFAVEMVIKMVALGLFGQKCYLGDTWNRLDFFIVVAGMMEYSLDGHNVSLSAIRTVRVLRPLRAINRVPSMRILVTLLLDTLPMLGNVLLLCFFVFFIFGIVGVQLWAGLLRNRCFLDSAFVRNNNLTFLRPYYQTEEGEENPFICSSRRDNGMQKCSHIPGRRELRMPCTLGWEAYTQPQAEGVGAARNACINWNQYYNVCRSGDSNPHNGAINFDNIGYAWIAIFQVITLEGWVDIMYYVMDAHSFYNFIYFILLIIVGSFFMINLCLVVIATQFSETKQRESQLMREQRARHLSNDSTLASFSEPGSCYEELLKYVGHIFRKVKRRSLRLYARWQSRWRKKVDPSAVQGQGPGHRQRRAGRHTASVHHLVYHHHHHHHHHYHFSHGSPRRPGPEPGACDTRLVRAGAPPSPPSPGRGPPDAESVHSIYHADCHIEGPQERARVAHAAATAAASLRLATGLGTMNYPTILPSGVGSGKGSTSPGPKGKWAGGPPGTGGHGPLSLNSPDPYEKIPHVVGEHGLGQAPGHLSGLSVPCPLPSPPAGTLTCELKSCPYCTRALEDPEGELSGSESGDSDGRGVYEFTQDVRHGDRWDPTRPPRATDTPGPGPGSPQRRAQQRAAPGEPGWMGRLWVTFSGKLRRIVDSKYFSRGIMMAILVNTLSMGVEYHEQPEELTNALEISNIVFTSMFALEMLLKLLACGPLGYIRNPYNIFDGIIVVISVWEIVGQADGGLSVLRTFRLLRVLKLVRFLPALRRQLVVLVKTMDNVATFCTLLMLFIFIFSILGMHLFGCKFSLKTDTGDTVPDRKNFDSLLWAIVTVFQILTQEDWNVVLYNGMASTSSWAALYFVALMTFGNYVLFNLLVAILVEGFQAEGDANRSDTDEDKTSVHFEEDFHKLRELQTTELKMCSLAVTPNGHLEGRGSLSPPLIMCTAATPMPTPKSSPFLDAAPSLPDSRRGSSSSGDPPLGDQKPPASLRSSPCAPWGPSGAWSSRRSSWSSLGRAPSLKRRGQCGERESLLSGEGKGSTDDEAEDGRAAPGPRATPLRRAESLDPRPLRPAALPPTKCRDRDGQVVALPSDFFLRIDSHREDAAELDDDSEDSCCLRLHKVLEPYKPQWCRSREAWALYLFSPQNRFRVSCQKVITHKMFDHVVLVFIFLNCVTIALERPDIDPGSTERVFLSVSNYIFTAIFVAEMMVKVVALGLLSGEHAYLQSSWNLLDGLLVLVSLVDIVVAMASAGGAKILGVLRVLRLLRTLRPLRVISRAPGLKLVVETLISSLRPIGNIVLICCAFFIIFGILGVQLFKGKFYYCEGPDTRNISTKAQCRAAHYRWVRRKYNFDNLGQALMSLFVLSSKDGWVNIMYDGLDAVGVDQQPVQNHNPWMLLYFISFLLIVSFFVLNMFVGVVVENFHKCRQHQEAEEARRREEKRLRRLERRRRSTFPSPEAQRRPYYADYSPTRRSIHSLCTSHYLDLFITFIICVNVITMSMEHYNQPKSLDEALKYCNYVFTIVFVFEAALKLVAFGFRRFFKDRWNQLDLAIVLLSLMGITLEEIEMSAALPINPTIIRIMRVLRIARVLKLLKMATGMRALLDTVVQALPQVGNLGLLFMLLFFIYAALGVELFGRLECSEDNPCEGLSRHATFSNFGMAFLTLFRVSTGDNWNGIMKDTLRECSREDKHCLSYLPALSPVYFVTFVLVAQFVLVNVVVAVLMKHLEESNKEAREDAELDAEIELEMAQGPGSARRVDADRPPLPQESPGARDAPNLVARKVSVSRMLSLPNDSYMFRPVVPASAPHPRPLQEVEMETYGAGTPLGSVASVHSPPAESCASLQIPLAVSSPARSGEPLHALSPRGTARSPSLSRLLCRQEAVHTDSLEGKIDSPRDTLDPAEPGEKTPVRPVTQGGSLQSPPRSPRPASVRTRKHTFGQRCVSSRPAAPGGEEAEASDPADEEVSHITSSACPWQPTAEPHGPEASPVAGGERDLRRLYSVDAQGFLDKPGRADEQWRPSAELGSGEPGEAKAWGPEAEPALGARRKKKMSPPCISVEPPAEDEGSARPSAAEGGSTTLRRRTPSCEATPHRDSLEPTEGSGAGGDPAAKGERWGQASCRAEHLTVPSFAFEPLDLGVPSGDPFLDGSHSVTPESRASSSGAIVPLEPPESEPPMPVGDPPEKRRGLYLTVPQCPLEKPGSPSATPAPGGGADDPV
# CYP2C9 act – human CYP2C9 activators, primary screen, biochemical, luminescence. activation factor at 5 µM. recombinant CYP2C9, luciferin-H conversion; active compounds read high; factor 1 = untreated enzyme, 0 = blocked. Cytochrome P450 2C9 (Homo sapiens), P11712. AID 1024, 2008. hit rate 1.4% among 96,000;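 active = activation factor of 2 or more for CYP2C9 at a 5 µM dose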;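 also: 0 = sulfaphenazole-blocked wells and 1 = vehicle-only wells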
# CYP2C19 inh – blockers of cytochrome P450 2C19 activity – biochemical, luminescence, ADME assay, primary screen; P33261; AID 778, 2007; inhibition, % at 5 µM; hit rate 21% among 96,000; CYP2C19 Supersomes, luciferin-H EGE luminescence, 30 min;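 active = CYP2C19 inhibition above a set limit at 5 µM in the primary screen, cut at about 50% in these data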;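 also: plate controls were negative control wells for no effect and 2.5 mM tranylcypromine positive control for full effect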
# CYP2C19 act – human CYP2C19 activators, primary screen, biochemical, luminescence | 96,000 tested, under 10 active | AID 1025, 2008 | recombinant CYP2C19, luciferin-H EGE luminescence; active compounds read high; 0 = fully inhibited enzyme, 1 = untreated enzyme | Cytochrome P450 2C19 (Homo sapiens), P33261 | activation factor at 5 µM;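 active = activation factor of at least 2 at 5 µM in the primary screen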;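 also: 0 = wells with 2.5 mM tranylcypromine and 1 = vehicle-only wells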
# CYP2C9 inh – blockers of cytochrome P450 2C9 activity – biochemical, luminescence, ADME assay, primary screen | CYP2C9 Supersomes, luciferin-H conversion | inhibition, % at 5 µM | hit rate 20% among 96,000 | AID 777, 2007;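 active = blocking of liver enzyme CYP2C9 beyond about 50% at 5 µM, limit read from the data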
# The depositor's hits bear a star; / = not tested or not shown.
SMILES,Cav3 T inh,CYP2C9 act,CYP2C19 inh,CYP2C19 act,CYP2C9 inh
Cc1cc(NC(=O)C2C3C(=O)N(Cc4ccc(Cl)cc4)C(C(=O)NCc4ccccc4)C34C=CC2(C)O4)no1 (stereo not given),-1.3,0.2,40,0.6,83*
Cc1cc(C)nc(Sc2c(C)n[nH]c2C)n1,0.17,1.6,0,1,-57
COc1ccc2cc3c(N)nn(C(=O)C4CCC(C(C)(C)C)CC4)c3nc2c1 (stereo not given),-0.6,/,/,/,/
O=C(C1CCN(S(=O)(=O)N2CCOCC2)CC1)N1CCOCC1,0.32,1,-9,1.1,-4
CCOC(=O)N1CCC(Nc2c(NCCCN(CC)CC)c(=O)c2=O)CC1,-0.36,1.1,-5,1.1,-10
CCOCCOC(=O)C1=C(C)N(C)C(=O)NC1c1ccccc1Cl (stereo not given),0.41,0.9,54*,0.5,12
CCOC(=O)C1=C(C)NC(=O)NC1c1cccc(OC)c1OCc1ccccc1Cl (stereo not given),-0.017,0.9,24,0.8,9
CCn1c(SCC(=O)N2CCCCC2)nc2c(c1=O)SC(C)C2 (stereo not given),3.4,0.3,25,0.7,69*
Cc1ccc(CNS(=O)(=O)c2ccc(C(C)(C)C)cc2)n1C,-0.92,1.9,73*,0.3,-90
Cn1cccc1/C=C1\CC(C(C)(C)C)C/C(=C\c2cccn2C)C1=O (stereo not given),-9.1*,0.8,13,0.9,16
CCOC(=O)c1sc2ncn(C(C)C(=O)OCC)c(=O)c2c1C (stereo not given),-0.31,0.3,81*,0.2,75*
COc1cccc(C2CC(=O)Nc3cc4c(cc32)OCCO4)c1OC(C)C (stereo not given),-2.5,0.4,49,0.5,63*
CCCN(CCC)C(=O)Cn1c2ccccc2c2nc(=O)cc(C)n21,/,1.1,4,1,-9
CC(=O)NCC(=O)OCN1C(=O)c2ccccc2C1=O,0.18,/,/,/,/
Clc1ccccc1-c1ccc(/C=N/n2cnnc2)o1,0.14,1,62*,0.4,3
CN(C(=O)c1ccc(-c2nn(C)c(=O)c3ccccc23)cc1)c1ccccc1,0.78,0.4,47,0.5,62*
Cc1ccc(NC(=S)NC(=O)c2c(-c3ccccc3Cl)noc2C)cc1,/,0.7,35,0.7,29
CCOC(=O)c1ccc2ncc(C(=O)OCC)c(NCCN(C)C)c2c1,1.4,/,/,/,/
N[C@@H](Cc1c[nH]c2ccccc12)C(=O)O,0.2,/,/,/,/
CC(=O)c1coc2ccc(OCCN3CCCCC3)cc12,0.24,1.1,-15,1.2,-8
Cc1occc1-c1nnc(SCC(=O)N2CCOCC2)n1Cc1ccco1,-0.8,1.1,-13,1.1,-7
C=CCOC(=O)C1=C(C)Nc2nnnn2C1c1cc(OC)ccc1OC (stereo not given),-0.21,0.5,71*,0.3,51*
CC(C)N(O)C(=O)NC(C)(C)C,/,0.9,-3,1,8
Cc1cc2ccccn2c1C(=O)c1ccncc1,0.71,0.3,98*,0,65*
NC(=O)c1sc2nc3c(c(-c4cccs4)c2c1N)CCCCC3,0.14,1.1,-13,1.1,-8
SMILES,Cav3 T inh,CYP2C9 act,CYP2C19 inh,CYP2C19 act,CYP2C9 inh
CCN(CC)C(=O)C1CCCN(C(=O)Nc2ccccc2)C1 (stereo not given),0.39,0.8,45,0.6,21
CC(Oc1ccc(-c2ccccc2)c(F)c1)c1ccn(S(=O)(=O)c2ccc(Cl)cc2)n1 (stereo not given),-5.1*,0.3,32,0.7,68*
COc1ccc(Cn2nnnc2CN(Cc2cc3cccc(C)c3[nH]c2=O)C2CCCC2)cc1,-0.29,0.4,47,0.5,61*
O=C(NCC1CCN(c2ccc(S(=O)(=O)N3CCOCC3)cc2)CC1)c1ccc(Cl)cc1,-5.4*,0.8,41,0.6,21
O=C(NCc1ccc(Cl)cc1)c1ccc(COCC(F)(F)F)o1,-2.1,0.7,51*,0.5,31
COc1cc(CNCCO)ccc1OCC(=O)Nc1ccc(Br)cc1,0.48,0.9,19,0.8,14
CCCS(=O)(=O)Nc1cc(C(F)(F)F)ccc1OCCOC,-0.083,0.8,50*,0.5,15
C/C(=N\O)c1ccc2c3ccccc3n(C)c2c1,-0.84,0.5,34,0.7,55*
COC1CCCCC1NS(=O)(=O)c1ccc(Cl)cc1 (stereo not given),/,0.7,94*,0.1,28
COc1cccc(C2=CC(c3ccccc3)n3nnnc3N2)c1 (stereo not given),/,0.2,82*,0.2,79*
COc1ccc(N2C(=O)CSC2c2ccc3c(c2)OCO3)c(OC)c1 (stereo not given),-2.2,0.9,84*,0.2,10
O=C(NC1CCS(=O)(=O)C1)C12CC3CC(CC(C3)C1)C2 (stereo not given),0.038,1.1,0,1,-5
O=C(NC1CCCC1)C(NS(=O)(=O)c1cccc2nsnc12)c1ccccc1 (stereo not given),0.96,0.5,6,0.9,50*
CN1CCN(c2nc3nonc3nc2N2CCN(C)CC2)CC1,0.75,0.9,5,0.9,8
CCOc1cccc(C(=O)N(Cc2ccc(F)cc2)C2CCS(=O)(=O)C2)c1 (stereo not given),-0.026,0.7,51*,0.5,30
CCOC(=O)c1oc2cc(O)ccc2c(=O)c1-c1ccc(OC)cc1,1.8,0.6,46,0.5,36
O=C1Cc2cccc3cccc1c23,0.19,1.1,2,1,-9
CCC(CC)C(=O)OCC(=O)NC12CC3CC(CC(C3)C1)C2,-0.14,0.7,94*,0.1,34
CCc1nnc(NC(=O)CN2CCN(C3CCCCC3)CC2)s1,0.024,1.1,-12,1.1,-9
CC1(C)CC(=O)C(CC2=C(O)CC(C)(C)CC2=O)C(=O)C1,0.39,1,51*,0.5,3
Cc1ccc(S(=O)(=O)N2CCCN(c3nc4cc(C)ccc4cc3C#N)CC2)cc1,1.3,/,/,/,/
COc1ccc(CCn2c(N3CCN(Cc4ccccc4)CC3)nc3c2c(=O)[nH]c(=O)n3C)cc1,0.13,0.6,62*,0.4,43
COc1cc(-c2nnc3sc(C4CCCCC4)nn23)cc(OC)c1OC,-0.65,0.2,75*,0.3,77*
CCOC(=O)c1cc2c(=O)n3cccc(C)c3nc2n(CC2CCCO2)c1=NC(C)=O (stereo not given),5.1*,/,/,/,/
COc1cc2c(cc1NC(=O)COC(=O)C1CC(=O)N(Cc3ccco3)C1)oc1ccccc12 (stereo not given),0.46,0.4,26,0.7,59*
Cc1ccc(NC(=O)CN(C)C(=O)CSc2n[nH]c(N)n2)cc1,-0.0086,0.9,-1,1,7
